Assay outcomes from PubChem.
DRD3 agonist – activates the human D3 dopamine receptor. P35462. D3R DiscoveRx beta-arrestin cells, luminescence, 90 min. max activation, %. 0.58% of 410,000 active; in the data active means max activation above about 30%; further: 0% is about no effect
Target sequence (P35462 whole entry, looked up): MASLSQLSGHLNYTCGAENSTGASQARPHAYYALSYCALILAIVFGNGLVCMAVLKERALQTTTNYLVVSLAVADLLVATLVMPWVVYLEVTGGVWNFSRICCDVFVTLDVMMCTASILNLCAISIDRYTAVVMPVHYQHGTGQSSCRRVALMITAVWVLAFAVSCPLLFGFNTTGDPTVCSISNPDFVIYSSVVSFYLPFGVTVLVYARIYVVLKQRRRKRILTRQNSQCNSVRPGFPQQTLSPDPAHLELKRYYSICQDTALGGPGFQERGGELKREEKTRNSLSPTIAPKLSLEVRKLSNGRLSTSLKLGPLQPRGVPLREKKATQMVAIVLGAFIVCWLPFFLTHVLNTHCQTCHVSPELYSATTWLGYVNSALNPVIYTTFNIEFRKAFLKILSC
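Cells at 1500/well, incubated overnight, then treated with pinned compounds (dopamine as control) for 90 min at 37 degrees C. DiscoveRx reagent added for 30 - 60 minutes at room temperature; luminescence read.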
D1 potentiator – potentiators of human D1 dopamine receptor; HEK293 TREx D1 cells, calcium flux, dopamine EC20 potentiation; 0.036% of 360,000 active; potentiation, % at 10 µM; in the data active means potentiation above about 30%; further: 0% is about no effect
D1 ag – agonists of human D1 dopamine receptor | HEK293 T-REx D1 cells, calcium flux, agonist mode | P21728 | activation, % at 2 µM | 1% of 360,000 active | AID 504660; in the data active means activation above about 30%; further: 0% is about no effect
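Agonism was scored from calcium flux recorded over 180 s (1 read/s) after pintool compound addition, following a 10-cycle baseline. Cells were inducible force-coupled HEK293 TREx D1, plated overnight at 30 C and loaded with no-wash calcium dye.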
D1 antag – blocks dopamine activation of the human D1 receptor. HEK293 TREx D1 cells, calcium flux, dopamine EC80; active compounds read low. activity change, negative = inhibition, % at 10 µM. 3.2% of 360,000 active. P21728; in the data active means activity change below about -30%; further: on the % scale 0 is the no-effect control and ±100 the full control effect
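Inducible Hek293 Trex D1 cells (tetracycline, overnight, 30 C). Calcium dye 30–90 min RT. Antagonist mode: EC80 dopamine added after 180 s compound read.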
DRD3 antagonist – D3 dopamine receptor (human) antagonism. AID 652054. D3R cells, DiscoveRx beta-arrestin luminescence, antagonist mode; active compounds read low. 2.5% of 360,000 active. P35462. max response, negative = inhibition, %; in the data active means max response below about -50%; inconclusive means no clear call, values can overlap the other calls; further: on the % scale 0 is the no-effect control and ±100 the full control effect
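Cells expressing the human receptor were seeded at 1500 cells/well, incubated overnight at 37 degrees C in 5% CO2, then exposed to library compounds with dopamine controls for 90 minutes at 37 degrees C before luminescent detection.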
An asterisk follows results filed as active; u = inconclusive; x = no result shown; ! = not confirmed by another sample. Shown are actives, neighbours in structure and some others; about 6.1% of the full set was active somewhere.

SMILES	DRD3 agonist	D1 potentiator	D1 ag	D1 antag	DRD3 antagonist
Cc1ccccc1-c1cc2nccc(-c3cc(Cl)ccc3O)n2n1	-6.4	-0.9	-0.6	-4.8	x
N#CN1CCC(NS(=O)(=O)c2ccc(F)cc2)CC1	x	8.1	-0.6	-6.9	x
Cc1ccccc1N1C(=O)CC(Sc2nnc(-c3ccccc3)o2)C1=O (stereo not given)	-11.1	-2.7	2.6	-1.7	-78.9*
C#CCOCCOCCOCCNc1nc(N2CCN(C(=O)[C@H]([C@@H](C)CC)n3cc([C@@H](N)Cc4ccc(O)cc4)nn3)CC2)nc(N2CCN(C(=O)[C@H](Cc3cc4ccccc4[nH]3)n3cc([C@@H](N)CC(C)C)nn3)CC2)n1	-10.2	-5.7	-0.6	-14.7	-50.3*
Cc1cccc(C(=O)N(Cc2ccco2)Cc2ccccc2F)c1	-11.4	3.1	0.7	-9.1	x
COc1ccc(-c2cc(C(=O)NCCc3ccc(Cl)cc3)[nH]n2)cc1	8.0	-1.1	0.3	0.8	x
O=C(c1ccc(S(=O)(=O)Nc2ccccc2)cc1)N1CCCC1	2.6	-0.4	5.8	6.7	13.5
OCC1(Cc2cccc(F)c2)CCN(Cc2ccc3cccc(F)c3n2)CC1	-7.1	-3.5	10.3	0.3	-74.5*
Clc1ccccc1C1Nc2cccc3cccc(c23)N1	0.1	-2.5	-2.0	28.7	-18.6
C[C@H](CO)N1C[C@H](C)[C@@H](CN(C)S(=O)(=O)c2cn(C)cn2)OCc2cnnn2CCCC1=O	-0.3	x	x	x	17.7
CCOC(=O)c1c(C)[nH]c(C(=O)COC(=O)C2(C)CC2(Cl)Cl)c1C (stereo not given)	45.3*	2.6	6.0	-11.3	54.2
COc1ccccc1-c1n[nH]c(=S)o1	-11.4	-8.4	0.0	-0.4	-81.6*
COc1cc(CN2CCC(Cc3ccccc3)CC2)cc(OC)c1OC	-19.1	-0.5	5.6	-9.2	u
Cc1ccc2nc(Cl)c(-c3ccccc3)cc2c1	17.9	x	x	x	2.1
CN(C)S(=O)(=O)n1cc(/C=C(\NC(=O)c2ccccc2F)C(=O)NCCCn2ccnc2)c2ccccc21	0.8	11.4	2.7	-38.4*!	2.5
CC(=O)c1cn(C)c(=O)[nH]c1=O	1.4	-2.5	-0.2	-11.7	-8.4
CC(=O)Nc1cccc(C(=O)/C=C/c2ccc(/C=C/C(=O)c3cccc(NC(C)=O)c3)cc2)c1	x	-7.3	1.5	-8.3	x
CCNC(=S)N(Cc1cc2cc(C)cc(C)c2[nH]c1=O)C1CCCC1	0.2	-3.6	-0.3	-47.1*	-1.8
C=CC[C@@H]1/C=C(\C)C[C@H](C)C[C@H](OC)[C@H]2O[C@@](O)(C(=O)C(=O)N3CCCC[C@H]3C(=O)O[C@H](/C(C)=C/[C@@H]3CC[C@@H](O)[C@H](OC)C3)[C@H](C)[C@@H](O)CC1=O)[C@H](C)C[C@@H]2OC	-23.7	x	x	x	x
O=C(CNC(=S)NC(=O)c1ccccc1Br)c1ccccc1	0.9	4.1	0.2	0.9	-12.0
Cc1ccccc1NC(=O)COC(=O)Cc1ccsc1	1.2	-4.5	3.2	-31.1*	2.3
Cn1c(Cn2c(=O)sc3ccccc32)nnc1SCC(=O)N1CCN(c2ccccc2)CC1	-5.7	2.4	0.1	3.6	u
S=C(NCCc1ccc(Cl)cc1)NC1CCCCC1	-3.6	-7.7	17.3	-41.0*	u
Cc1cccc(C(=O)N2CCN(c3ccc([N+](=O)[O-])c(N4CCOCC4)c3)CC2)c1	-18.3	-10.9	2.3	-45.2*	u
CCOC(=O)c1cnn(-c2ccccc2)c1NC(=O)C(F)(F)C(F)(F)C(F)(F)F	-4.4	17.6	4.7	-17.3	-67.6*
SMILES	DRD3 agonist	D1 potentiator	D1 ag	D1 antag	DRD3 antagonist
COc1ccc(OCc2nc(-c3ccc(F)c(F)c3)cs2)cc1	25.6	-5.6	16.9	6.6	5.9
O=S(=O)(Cc1ccccc1)N1CCC(N2CCN(c3ccccc3)CC2)CC1	68.5*	-0.1	3.1	1.3	u
COc1ccc(OCC(=O)Nc2ccc(C(=O)OCc3cc(=O)n4nc(C)sc4n3)cc2)cc1	-8.1	-0.3	0.6	10.6	x
COc1ccc(/C=C/C(=O)Nc2cccc(F)c2)cc1	-2.2	-1.1	-1.4	8.5	x
CC(C)(C)C(=O)NN=C1CCC(c2ccccc2)CC1 (stereo not given)	4.3	-2.4	6.4	-33.4*	37.5
Cc1ccc(C(=O)N(C)c2nnc(-c3ccncc3)s2)cc1	3.7	-4.7	10.1	-30.5*	-14.8
O=C(CSc1nccc(=O)[nH]1)Nc1ccc2ccccc2c1	7.5	x	x	x	12.2
COc1ccc(OC)c(-n2c(=S)[nH]c3c(sc(=S)n3-c3ccccc3C)c2=O)c1	-4.8	-0.4	0.6	1.2	-20.0
Cc1ccc(S(=O)(=O)N2C[C@@H]3CCCC[C@@H]3[C@@H](C)[C@H]2c2cn(Cc3ccccc3)c3ncccc23)cc1	7.1	x	x	x	-13.6
CCOC(=O)Nc1ccc2c(c1)N(CCCN(C)C)c1ccccc1CC2	-10.1	-10.2	38.1*	-3.0	-26.0
